USP17 inh = human USP17-like deubiquitinase inhibition; A8MUK1; purified USP17, Ub-rhodamine cleavage fluorescence, 3 h; inhibition, % at 50 µM; actives 6.5% (n = 47,000); AID 1645855
USP8 inh = human USP8 deubiquitinase inhibition | P40818 | inhibition, % at 20 µM | actives 4.2% (n = 47,000) | purified USP8, Ub-rhodamine cleavage fluorescence, 30 min
USP30 inh = inhibitors of human USP30 deubiquitinase | Q70CQ3 | purified USP30, Ub-rhodamine cleavage fluorescence | inhibition, % at 25 µM | actives 5.3% (n = 47,000)
USP10 inh = blocks human USP10 ubiquitin-rhodamine cleavage | Q14694 | purified USP10, Ub-rhodamine fluorescence, 60 min | actives 1.1% (n = 47,000) | AID 1645856 | inhibition, % at 20 µM
USP28 inh = human USP28 deubiquitinase inhibition; actives 3% (n = 47,000); purified USP28, Ub-rhodamine cleavage fluorescence, 30 min; Q96RU2; inhibition, % at 25 µM
Target sequence (Q96RU2 whole entry, looked up): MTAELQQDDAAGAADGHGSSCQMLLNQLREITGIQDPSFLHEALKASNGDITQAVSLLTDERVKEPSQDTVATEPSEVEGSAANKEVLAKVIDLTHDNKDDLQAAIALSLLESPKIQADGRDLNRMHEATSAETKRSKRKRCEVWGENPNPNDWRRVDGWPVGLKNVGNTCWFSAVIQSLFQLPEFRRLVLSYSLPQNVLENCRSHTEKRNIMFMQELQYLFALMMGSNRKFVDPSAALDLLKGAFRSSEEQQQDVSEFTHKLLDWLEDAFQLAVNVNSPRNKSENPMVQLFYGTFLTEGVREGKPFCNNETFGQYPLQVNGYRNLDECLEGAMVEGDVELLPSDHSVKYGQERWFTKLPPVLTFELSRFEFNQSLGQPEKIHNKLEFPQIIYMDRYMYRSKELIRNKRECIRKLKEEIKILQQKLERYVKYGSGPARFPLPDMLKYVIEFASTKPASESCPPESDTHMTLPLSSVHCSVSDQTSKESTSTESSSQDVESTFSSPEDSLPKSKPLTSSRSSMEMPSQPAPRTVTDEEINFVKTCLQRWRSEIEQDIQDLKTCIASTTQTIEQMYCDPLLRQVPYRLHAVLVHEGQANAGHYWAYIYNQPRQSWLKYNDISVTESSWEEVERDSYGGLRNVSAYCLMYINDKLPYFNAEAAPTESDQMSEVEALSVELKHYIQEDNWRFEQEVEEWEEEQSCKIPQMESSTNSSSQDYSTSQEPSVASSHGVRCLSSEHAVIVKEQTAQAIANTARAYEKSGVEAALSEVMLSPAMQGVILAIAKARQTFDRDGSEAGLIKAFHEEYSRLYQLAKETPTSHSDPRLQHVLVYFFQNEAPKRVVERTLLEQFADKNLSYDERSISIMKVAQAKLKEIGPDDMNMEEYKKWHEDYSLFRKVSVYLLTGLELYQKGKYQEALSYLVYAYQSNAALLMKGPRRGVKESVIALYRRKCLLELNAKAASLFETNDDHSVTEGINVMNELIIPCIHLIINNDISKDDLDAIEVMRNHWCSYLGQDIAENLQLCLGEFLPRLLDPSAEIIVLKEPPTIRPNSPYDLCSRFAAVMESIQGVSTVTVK
* marks the source's active call; other numbers are inactive results; nt = no result shown. A selection: hits, their analogues and other compounds. The true share with any hit is near 14%. Rule as the data show it: active = inhibition above about 30%; inactive = the rest.

SMILES	USP17 inh	USP8 inh	USP30 inh	USP10 inh	USP28 inh
COCCN1C(=O)c2ccccc2C(C(=O)Nc2nc3ccccc3s2)C12CCCC2 (centres undefined)	0.2	18.8	4.1	-2.9	1.7
CCCCS(=O)(=O)N1CCC2(CC1)CC2c1nnc(-c2cccc(F)c2)o1 (centres undefined)	-13.7	-2.0	9.2	-2.8	-5.2
Cc1cc(-c2cnc(N3CCSCC3)nc2[C@@H]2CCCO2)on1	30.0	-19.1	32.6*	0.2	-0.2
Cn1c(=O)c2c(C(=O)Nc3ccc(Cl)cc3)cc(=O)n(C)c2n(C)c1=O	-9.8	-12.7	-39.8	-8.5	-26.9
CC(C)(C)C(=O)N1CCC(Cc2nccnc2-c2ccn[nH]2)CC1	-16.0	2.6	3.7	0.7	-2.4
COc1ccc(CNCc2c(C(=O)O)n(Cc3ccc(F)cc3Cl)c3cc(C)ccc23)cc1	57.2*	-59.2	62.6*	-3.1	28.0
CCOc1ccc(C(=O)N2Cc3ccccc3CC2C(N)=O)cc1OC (centres undefined)	0.0	2.6	4.0	-1.0	-4.6
O=C(Nc1ccc2[nH]c(=O)[nH]c2c1)c1cc2ccccc2o1	42.5*	42.1*	-88.5	12.1	-8.6
Cc1ccc(NC(=O)Cc2nc(-c3cccnc3)n[nH]2)cc1	-0.4	-9.8	7.2	-4.1	15.4
O=c1[nH]c(=O)n(CCc2ccccc2)c2c1CN(Cc1cccnc1)CN2	2.9	8.4	3.8	-0.1	5.2
Cc1[nH]c2ccc(F)cc2c1CCNC(=O)c1cc2cc([N+](=O)[O-])ccc2oc1=O	-32.4	-13.6	14.4	6.8	1.8
CC(C)NC(=O)C1CCN(c2ccc(SCC(=O)Nc3ccccc3Cl)nn2)CC1	5.0	0.3	34.3*	0.5	0.4
COc1ccc(CNc2ncnc3sccc23)cc1OC	-20.7	-5.5	-41.6	-6.7	-17.4
Cc1ccc([N+](=O)[O-])cc1NC(=O)CCN1C(=O)c2ccccc2S1(=O)=O	30.8*	-7.3	48.6*	0.3	7.4
CC(C)N1CCN(c2nnc(-c3nc(C4CC4)no3)c3ccccc23)CC1	-11.8	-37.9	-8.6	-1.1	0.5
O=C(CCCc1c[nH]c2ccccc12)N1CCN(S(=O)(=O)c2ccc(Br)cc2)CC1	8.3	-4.2	1.0	-0.3	-2.5
COc1ccc(NC(=O)c2ccc3[nH]c4c(c3c2)CC(C)CC4)cc1 (centres undefined)	31.5*	26.5	-3.2	4.5	1.9
Cc1cc(C(=O)Nc2nc3c(s2)CN(C(=O)/C=C/c2ccco2)CC3)no1	35.2*	-10.0	-76.6	-9.3	19.6
N#CC1(c2ccccc2)CCC2(CC1)N=C(N)Nc1nc3ccccc3n12 (centres undefined)	-12.8	2.7	-24.1	-3.0	0.5
Cc1nc2ccc(NC(=O)COc3ccccc3F)cc2s1	-6.9	-0.3	-10.4	0.8	-4.0
Cc1ccc(-c2csc(-n3ncc(C(=O)N4CCN(C(=O)Nc5cccc6ccccc56)C(C)C4)c3C(C)C)n2)cc1 (centres undefined)	62.8*	80.5*	-52.5	-17.6	26.8
COc1ccc(-c2c3c(nc4c(C#N)c(C)n(-c5ccccc5)c24)CCC3)cc1	17.2	15.5	14.6	3.2	2.9
CCn1cc(Cn2cc(N)cn2)cn1	12.8	73.1*	-13.2	0.9	-7.5
C=C1C=C(CCC(=O)O)C(=O)OC1/C=C/C=C/C (centres undefined)	100.8*	98.4*	80.3*	95.3*	99.2*
O=C(Nc1c(C(=O)Nc2ccc3c(c2)OCO3)oc2ccccc12)c1cc2ccccc2o1	0.0	78.8*	-24.7	5.6	-5.6
SMILES	USP17 inh	USP8 inh	USP30 inh	USP10 inh	USP28 inh
Cc1nc(SCC(=O)Nc2cccc(Cl)c2)c2sc3nc4c(cc3c2n1)COC(C)(C)C4	33.7*	-0.1	32.1*	-1.0	15.0
Cc1ccc(NC(=O)CSc2nnc(-c3ccncc3)o2)cc1	0.7	-1.5	23.6	0.5	13.9
COc1ccccc1[C@]1(C(=O)N2CCOCC2)C[C@H]1COc1ccccc1	1.3	0.6	18.2	-1.4	8.0
Cc1cccc(NC(=O)C2CCN(C(=O)c3cc(-c4ccncc4)n[nH]3)CC2)c1	0.4	1.8	-53.4	-2.1	0.5
Cc1cc(O)cc(Oc2cc(C)cc(O)c2)c1	4.0	-65.0	30.3*	-8.7	18.7
COc1ccc(NC(=O)c2nc(C3CCC3)oc2C)cc1Cl	3.2	-0.9	-2.1	10.3	9.8
CCc1cc(C(=O)c2ccc(OC)cc2)c(NC(=O)CN2CCCCC2)s1	4.7	5.1	73.9*	4.8	18.6
CC(C)N1CCn2c(nc3cc(NC(=O)c4cccnc4)ccc32)C1	33.6*	32.4*	-67.0	-12.1	19.1
COc1cc2c(cc1OC)C(=O)NC(=CN1CCCC1c1cccn1C)N2 (centres undefined)	-69.4	-48.1	-238.2	-4.1	-83.5
COc1cnc(CSc2ncccn2)cc1OCC(=O)Nc1ccccc1F	-5.6	-48.0	-296.0	3.6	-9.5
Cc1cc(Cl)ccc1NS(=O)(=O)C1CCS(=O)(=O)C1 (centres undefined)	-18.3	-36.2	-82.3	-6.8	-10.9
CC(C)CC(=O)N1c2ccccc2NC2=C(C(=O)CC(C)(C)C2)C1c1ccco1 (centres undefined)	-19.5	-9.2	-42.6	-0.4	-12.9
Cc1cc(C)c(NC(=O)Cc2sc(Nc3ccc(C)c(C)c3)nc2O)c(C)c1	3.1	67.3*	-2.8	35.4*	9.3
Cc1nc(N2CCOCC2)cc(N2CCN(C(=O)C(C)C)CC2)n1	7.7	6.5	15.9	0.1	4.1
Cc1ccc2cc(NC(=O)CC(CC(=O)O)c3ccccc3)ccc2n1 (centres undefined)	53.5*	6.1	nt	5.8	nt
CCN1CCN(c2cc(C)c3cc(NC(=O)C4CC4)ccc3n2)CC1	-13.4	-5.0	-7.8	-0.8	-11.3
O=C(C1CCC1)N1CCC(c2nc3c(nnn3Cc3ccccc3Cl)c(=O)[nH]2)CC1	24.8	19.3	31.6*	6.8	18.2
COc1cc(Cl)ccc1Nc1ncc(C(=O)Nc2cc(OC)c(OC)c(OC)c2)c2ccccc12	93.8*	33.2*	-3.9	5.4	-1.1
CCCCCC(=O)N1c2ccccc2NC2=C(C(=O)CC(c3ccc(C(C)(C)C)cc3)C2)C1c1ccncc1 (centres undefined)	73.7*	2.5	25.4	6.8	27.6
COc1ccccc1CNCc1c(C(=O)O)n(Cc2ccc(F)cc2Cl)c2cc(C)ccc12	20.2	-4.9	18.3	1.7	7.6
COc1cc(C(=O)Nc2ncc3c(n2)CC(c2ccc(C)cc2)CC3=O)cc(OC)c1OC (centres undefined)	-9.6	-9.0	-0.6	1.9	-4.3
Cc1ccc(CNC(=O)c2ccc3nn(CC(=O)NC(C)C)c(=O)n3c2)cc1	-5.1	6.7	-13.0	0.1	-8.2
Cc1nn(Cc2ccccc2Cl)c(C)c1C(=O)N1CCCc2ccccc21	4.0	0.4	3.5	0.5	7.8
